Experimental findings from PubChem BioAssay (Tox21) are described below.

Each structure is given as a SMILES string. Activity calls are given as the source filed them. Unless noted, calls follow the shape of the dose curve; as a rule, active = well fitted curve in the direction sought with a large enough effect in the repeat runs; inconclusive = weak or mixed curves; inactive = no such curve, though single readings can be large; an effect the other way counts as inactive or inconclusive.
% is scaled to controls: 0 for no effect and ±100 for the full control effect.

Tested on in one assay: not listed separately
Put plainly: qHTS assay to test for compound auto fluorescence at 460 nm (blue) in HepG2 cells (AID 720687). Particulars: autofluorescence 405/460 nm, 1 h; series mostly up to 91.3 µM; fluorescence, % of fluorescent control: at the top concentration. The gist of the method:
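Blue-channel autofluorescence (Ex/Em 405/460 nm, triamterene-equivalent) was measured after 1 hr compound exposure at 37 C, 5% CO2. Cells were HepG2, plated overnight at 37 C in MEM plus 10% FBS.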
On the technique in general: Quantitative high-throughput screening tests each substance at several concentrations.
Turning to `OCCN1CCN(CCO)CC1`, the “fluorescence, % of fluorescent control” value was -0.01% [at 95.7 µM] (inactive).

In the case of `Cc1nnc(SCC2=C(C(=O)O)N3C(=O)[C@@H](NC(=O)Cn4cnnn4)[C@H]3SC2)s1`, the “fluorescence, % of fluorescent control” value is -0.0565% [at 46 µM] (inactive).

Turning to `CS(=O)(=O)c1ccc([C@@H](O)[C@@H](CF)NC(=O)C(Cl)Cl)cc1`, the fluorescence, % of fluorescent control is -0.0647% [at 18.6 µM] (inactive).

On to `CCCCC1CCC(=O)O1` (stereo not given), for which the “fluorescence, % of fluorescent control” value is -0.0094% (inactive).

As for `NC/C=C/C(=O)O`, the “fluorescence, % of fluorescent control” value is -0.0107% [at 46 µM] (inactive).

In the next assay the target is Glucocorticoid receptor (Homo sapiens) (UniProt P04150). Put plainly: qHTS assay to identify small molecule agonists of the glucocorticoid receptor (GR) signaling pathway (AID 720691; active = well fitted activation curve with a large enough effect in the signal ratio in the repeat runs, not every such curve was filed as active; inconclusive = weak or mixed curves, or effect the other way; inactive = no such curve, though single readings can be large or run the other way; the % refers to the signal ratio; also: potency is read from the fitted curve at half-maximal effect). Particulars: GR-bla HeLa, beta-lactamase reporter ratio, 18 h; series mostly up to 62.4 µM; activation: at the top concentration. The gist of the method: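 Agonist mode in a HeLa line carrying a GRE-controlled beta-lactamase reporter. Compounds act for 18 h at 37 C before a 2 h room-temperature FRET substrate step and fluorescence reading.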
Glucocorticoid receptor (Homo sapiens), sequence (P04150 whole entry, looked up): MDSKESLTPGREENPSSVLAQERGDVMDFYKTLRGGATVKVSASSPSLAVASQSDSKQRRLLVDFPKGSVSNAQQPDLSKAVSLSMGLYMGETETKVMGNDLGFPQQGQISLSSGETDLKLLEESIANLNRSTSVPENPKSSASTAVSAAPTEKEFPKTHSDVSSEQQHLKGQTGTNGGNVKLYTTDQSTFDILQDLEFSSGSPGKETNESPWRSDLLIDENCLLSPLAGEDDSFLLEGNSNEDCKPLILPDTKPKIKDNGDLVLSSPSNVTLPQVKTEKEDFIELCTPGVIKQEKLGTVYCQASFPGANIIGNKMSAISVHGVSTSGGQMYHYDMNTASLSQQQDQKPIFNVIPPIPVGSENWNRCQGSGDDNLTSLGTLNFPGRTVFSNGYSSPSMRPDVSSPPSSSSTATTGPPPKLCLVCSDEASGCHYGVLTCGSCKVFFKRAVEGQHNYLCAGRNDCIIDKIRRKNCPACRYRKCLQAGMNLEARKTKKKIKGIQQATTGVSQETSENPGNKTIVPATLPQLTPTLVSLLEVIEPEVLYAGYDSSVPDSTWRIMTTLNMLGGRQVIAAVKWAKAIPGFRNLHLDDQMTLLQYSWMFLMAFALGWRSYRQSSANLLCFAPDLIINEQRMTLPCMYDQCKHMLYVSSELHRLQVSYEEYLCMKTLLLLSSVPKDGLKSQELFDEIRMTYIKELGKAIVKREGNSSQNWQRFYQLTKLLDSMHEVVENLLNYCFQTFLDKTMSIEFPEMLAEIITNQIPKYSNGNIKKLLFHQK
For `Cc1ccc([N+](=O)[O-])cc1Cl`, the “activation” value was -5.05% [at 79.2 µM] (inactive).

With `NC(=O)Cc1cccc(C(=O)c2ccccc2)c1N`, the “activation” value was -6.33% (inactive).

On to `CN(C)CC[C@@H](c1ccc(Cl)cc1)c1ccccn1`, for which the “activation” value is -3.47% (inactive).

Turning to `CCOc1ccc(NC(N)=O)cc1`, the “activation” value is -4.57% (inactive).

For `C1CCOC1`, the “activation” value was -0.302% [at 79.2 µM] (inactive).

As for `C=C(C)C(=O)OCCOP(=O)(O)O`, the “activation” value was -2.32% [at 79.2 µM] (inactive).

Take `CC1CN(c2ccccc2)NC1=O` (stereo not given): the “activation” value is 3.75% (inactive).

Take `Cc1cc(S(=O)(=O)O)c(N)cc1Cl`: the “activation” value was -2.91% [at 79.2 µM] (inactive).

For `NC1=NCC2c3ccccc3Cc3ccccc3N12` (stereo not given), the “activation” value was -1.44% (inactive).

For `COc1ccc(Nc2ccc(OC)cc2)cc1`, the “activation” value was -5.29% [at 79.2 µM] (inactive).

As to `CCCCC(=O)O[C@]1(C(=O)CO)[C@H](C)C[C@H]2[C@@H]3CCC4=CC(=O)C=C[C@]4(C)[C@@]3(F)[C@@H](O)C[C@@]21C`, the Potency is 4.3 nM [inconclusive] (active).

As for `CCN(CC)C(=O)N(CC)CC`, the “activation” value is -1.11% (inactive).

Regarding `CC(C)(C)C1CCCCC1=O` (stereo not given), the “activation” value is 2.85% (inactive).

Take `CC1(C)C(=O)N(Cl)C(=O)N1Br`: the “activation” value is -3.88% (inactive).

For the compound `CC(=O)Nc1ccc(C)c(Cl)c1`, the “activation” value was -7.13% (inactive).

With `CC(C)C(=O)OCC(C)(C)C(O)C(C)C` (stereo not given), the “activation” value was -0.035% [at 79.2 µM] (inactive).

On to `OCCN1CCN(CCO)CC1`, for which the “activation” value is -0.233% [at 79.2 µM] (inactive).

With `CCCCC1CCC(=O)O1` (stereo not given), the “activation” value was -1.74% (inactive).

For the compound `NC/C=C/C(=O)O`, the “activation” value is 3.56% (inactive).

For the next assay the target is unchanged. Put plainly: qHTS assay to identify small molecule antagonists of the glucocorticoid receptor (GR) signaling pathway (AID 720692; active = well fitted inhibition curve with a large enough effect in the signal ratio in the repeat runs, not every such curve was filed as active; inconclusive = weak or mixed curves, or effect the other way; inactive = no such curve, though single readings can be large or run the other way; the % refers to the signal ratio). The conditions noted are these: GR-bla HeLa, beta-lactamase FRET ratio, dexamethasone-stimulated, 18 h; series mostly up to 58.5 µM; activity change, negative = inhibition: at the top concentration. The gist of the method: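 Cells plated, rested 4 h at 37 C/5% CO2; compounds in DMSO pin-transferred; dexamethasone added to 5 nM final; 18 h at 37 C; B/G FRET substrate added, 2 h room temperature; fluorescence measured.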
As to `Cc1ccc([N+](=O)[O-])cc1Cl`, the “activity change, negative = inhibition” value was -14% [at 78.9 µM] (inactive).

As for `NC(=O)Cc1cccc(C(=O)c2ccccc2)c1N`, the “activity change, negative = inhibition” value is -12% (inactive).

With `CN(C)CC[C@@H](c1ccc(Cl)cc1)c1ccccn1`, the “activity change, negative = inhibition” value was -3.25% (inactive).

Consider `CCCCC(CC)COC(=O)COc1cc(Cl)c(Cl)cc1Cl` (stereo not given), for which the “activity change, negative = inhibition” value was -3.38% (inactive).

Consider `CCOc1ccc(NC(N)=O)cc1`, for which the “activity change, negative = inhibition” value is 2.64% (inactive).

`C1CCOC1`: the “activity change, negative = inhibition” value is -17.4% [at 78.9 µM] (inactive).

Turning to `C=C(C)C(=O)OCCOP(=O)(O)O`, the “activity change, negative = inhibition” value was 5.42% [at 78.9 µM] (inactive).

`Cc1c(C(=O)NCCO)[n+](=O)c2ccccc2n1[O-]`: the “activity change, negative = inhibition” value was 0.0353% (inactive).

Take `Cc1cc(S(=O)(=O)O)c(N)cc1Cl`: the “activity change, negative = inhibition” value was 12.6% [at 78.9 µM] (inactive).

As for `NC1=NCC2c3ccccc3Cc3ccccc3N12` (stereo not given), the “activity change, negative = inhibition” value was 5.78% (inactive).

Consider `COc1ccc(Nc2ccc(OC)cc2)cc1`, for which the “activity change, negative = inhibition” value was 9.32% [at 78.9 µM] (inactive).

Regarding `O=C(O[C@@H](C(=O)O)[C@@H](OC(=O)c1ccccc1)C(=O)O)c1ccccc1`, the “activity change, negative = inhibition” value is -7.62% [at 78.9 µM] (inactive).

With `C[C@@H]1CN(c2c(F)c(N)c3c(=O)c(C(=O)O)cn(C4CC4)c3c2F)C[C@H](C)N1`, the “activity change, negative = inhibition” value is 2.69% (inactive).

Consider `CCN(CC)C(=O)N(CC)CC`, for which the “activity change, negative = inhibition” value is -8.51% (inactive).

With `CN1CCN(c2c(F)cc3c(=O)c(C(=O)O)cn4c3c2SCC4)CC1`, the “activity change, negative = inhibition” value is 7.8% (inactive).

Regarding `CC1(C)C(=O)N(Cl)C(=O)N1Br`, the “activity change, negative = inhibition” value is -9.76% (inactive).

For `Cc1c(N)cccc1N`, the “activity change, negative = inhibition” value is 11.5% [at 78.9 µM] (inactive).

As for `CC(=O)Nc1ccc(C)c(Cl)c1`, the “activity change, negative = inhibition” value was -12% (inactive).

For `CS(=O)(=O)c1ccc([C@@H](O)[C@@H](CF)NC(=O)C(Cl)Cl)cc1`, the “activity change, negative = inhibition” value is 6.24% [at 27 µM] (inactive).

`CCCCC1CCC(=O)O1` (stereo not given): the “activity change, negative = inhibition” value is -1.45% (inactive).

Take `NC/C=C/C(=O)O`: the “activity change, negative = inhibition” value was -10.9% (inactive).

Tested on in another assay: not listed separately
Briefly: qHTS assay to identify small molecule antagonists of the glucocorticoid receptor (GR) signaling pathway - cell viability counter screen (AID 720693). Also: nearly all actives have a fitted effect of over 55% in size. The conditions noted are these: GR-bla HeLa viability, CellTiter-Glo luminescence, 18 h, with 5 nM dexamethasone present; series mostly up to 58.5 µM; viability change, negative = cytotoxic: at the top concentration.
For the compound `FC(F)(F)c1ccccc1`, the “viability change, negative = cytotoxic” value was 7.81% (inactive).

Turning to `Cc1ccc([N+](=O)[O-])cc1Cl`, the “viability change, negative = cytotoxic” value is -3.62% [at 78.9 µM] (inactive).

As to `NC(=O)Cc1cccc(C(=O)c2ccccc2)c1N`, the “viability change, negative = cytotoxic” value was 0.652% (inactive).

For the compound `CN(C)CC[C@@H](c1ccc(Cl)cc1)c1ccccn1`, the “viability change, negative = cytotoxic” value is 2.3% (inactive).

As for `COc1cc(C)ccc1C(C)C`, the “viability change, negative = cytotoxic” value was 6.31% (inactive).

On to `CCOc1ccc(NC(N)=O)cc1`, for which the “viability change, negative = cytotoxic” value is -2.73% (inactive).

On to `C1CCOC1`, for which the “viability change, negative = cytotoxic” value was -0.16% [at 78.9 µM] (inactive).

With `C=C(C)C(=O)OCCOP(=O)(O)O`, the “viability change, negative = cytotoxic” value is -7.77% [at 78.9 µM] (inactive).

For the compound `CC/C=C\CCOC(=O)CCCCC`, the “viability change, negative = cytotoxic” value is 4.68% (inactive).

In the case of `CC1CN(c2ccccc2)NC1=O` (stereo not given), the “viability change, negative = cytotoxic” value was 1.02% (inactive).

As for `Cc1c(C(=O)NCCO)[n+](=O)c2ccccc2n1[O-]`, the “viability change, negative = cytotoxic” value was 1.46% (inactive).

On to `Cc1cc(S(=O)(=O)O)c(N)cc1Cl`, for which the “viability change, negative = cytotoxic” value was 16.3% [at 78.9 µM] (inactive).

On to `NC1=NCC2c3ccccc3Cc3ccccc3N12` (stereo not given), for which the “viability change, negative = cytotoxic” value was -3.28% (inactive).

As for `CCc1nnc(NS(=O)(=O)c2ccc(N)cc2)s1`, the “viability change, negative = cytotoxic” value is 13.2% (inactive).

Turning to `CCCCC(=O)O[C@]1(C(=O)CO)[C@H](C)C[C@H]2[C@@H]3CCC4=CC(=O)C=C[C@]4(C)[C@@]3(F)[C@@H](O)C[C@@]21C`, the “viability change, negative = cytotoxic” value was -17.7% (inactive).

For the compound `C[C@@H]1CN(c2c(F)c(N)c3c(=O)c(C(=O)O)cn(C4CC4)c3c2F)C[C@H](C)N1`, the “viability change, negative = cytotoxic” value was -0.657% (inactive).

Turning to `NNS(=O)(=O)c1ccc(Oc2ccc(S(=O)(=O)NN)cc2)cc1`, the “viability change, negative = cytotoxic” value is 3.01% (inactive).

For the compound `CCN(CC)C(=O)N(CC)CC`, the “viability change, negative = cytotoxic” value was -1.18% (inactive).

`Cc1ccsc1C(=CCCN1CCC[C@@H](C(=O)O)C1)c1sccc1C`: the “viability change, negative = cytotoxic” value is -0.865% (inactive).

Take `CC(C)(C)C1CCCCC1=O` (stereo not given): the “viability change, negative = cytotoxic” value is -0.348% (inactive).

On to `CC1(C)C(=O)N(Cl)C(=O)N1Br`, for which the “viability change, negative = cytotoxic” value is -3.51% (inactive).

For the compound `Cc1c(N)cccc1N`, the “viability change, negative = cytotoxic” value is -7.9% [at 78.9 µM] (inactive).

`CC(=O)Nc1ccc(C)c(Cl)c1`: the “viability change, negative = cytotoxic” value was -0.279% (inactive).

`CN(C)CCOc1ccccc1Cc1ccccc1`: the “viability change, negative = cytotoxic” value was 4.56% (inactive).

On to `CC(C)C(=O)OCC(C)(C)C(O)C(C)C` (stereo not given), for which the “viability change, negative = cytotoxic” value is 0.421% [at 78.9 µM] (inactive).

As to `OCCN1CCN(CCO)CC1`, the “viability change, negative = cytotoxic” value was 11.7% [at 78.9 µM] (inactive).

In the case of `Cc1nnc(SCC2=C(C(=O)O)N3C(=O)[C@@H](NC(=O)Cn4cnnn4)[C@H]3SC2)s1`, the “viability change, negative = cytotoxic” value is 7.91% (inactive).

Take `CS(=O)(=O)c1ccc([C@@H](O)[C@@H](CF)NC(=O)C(Cl)Cl)cc1`: the “viability change, negative = cytotoxic” value was 1.41% [at 27 µM] (inactive).

`CCCCC1CCC(=O)O1` (stereo not given): the “viability change, negative = cytotoxic” value was 8.98% (inactive).

For `NC/C=C/C(=O)O`, the “viability change, negative = cytotoxic” value was -3.4% (inactive).
